Screening results deposited in PubChem by Broad Institute.
EWS-Fli inh: blocks EWS/Fli oncoprotein-driven transcription | A673 NR0B1-luciferase reporter, viability-normalised | inhibition, % at 12.6 µM | 350,000 compounds, 0.67% hits;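 active = mean inhibition of at least 50% after viability correction, with every replicate also passing that limit; inconclusive = mean reaches 50% but only one of two replicates passes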;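 note: firefly luciferase signal divided by Alamar Blue viability fluorescence both relative to DMSO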
Statin myotox sup: suppressors of simvastatin-induced myotoxicity in C2C12 myotubes; ATP luminescence, 48 h; scaled: DMSO 0, geranylgeraniol control 100; rescue of ATP level, % at 7.49 µM; 330,000 compounds, 0.78% hits;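 active = mean ATP rescue above about 67%, or every replicate alone reaching that limit, limit read from the data, passing the limit was not always enough; inconclusive = no clear call, values can overlap the other calls; inactive = mean under the limit and some replicate under it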;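 note: myotubes were challenged with 10 µM simvastatin during compound exposure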
PAX8 inh HTS: inhibitors of PAX8 transcriptional activity in RMG-I cells | AID 652154 | RMG-I TPO-luciferase reporter, SteadyGlo, 24 h | 360,000 compounds, 1.2% hits | inhibition, % at 12.6 µM;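 active = mean replicate inhibition at least 60% with every replicate also reaching 60%; inconclusive = only one of the two criteria is met; inactive = mean below 60% and not all replicates reaching 60%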;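 note: luciferase light reporting Pax8 driven TPO promoter activity; plate controls were median of neutral control wells for no effect and mitoxantrone controls for full effect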
HIV Env fusion: blocks HIV Env-driven cell-cell fusion; HeLa-JRFL Env/CEM21 cell fusion, luciferase; inhibition, % at 12.3 µM; 360,000 compounds, 1.1% hits;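 active = mean replicate inhibition score of at least 50 and every replicate individually at or above 50; inconclusive = only one of the two criteria met; inactive = mean below 50 and not all replicates reaching 50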;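 note: 0% = plate neutral controls and 100% = maraviroc near 300 nM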
miR-122 sensor: inhibitors of miR-122 in Huh7 cells | AID 602342 | Huh7 miR-122 Renilla luciferase sensor, 48 h; neutral wells = 0, positive control = 100 | activation (reporter increase), % at 12.5 µM | 340,000 compounds, 0.3% hits;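 active = mean replicate activation score at least 90 and every replicate individually at or above 90; inconclusive = only one of the two criteria met; inactive = neither criterion met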;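 note: higher luciferase means less miR-122 activity so hits act as miR-122 inhibitors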
GSIS activator: GLuc luminescence reporter in INS-1E cells, primary screen for activators of glucose-dependent secretion of insulin; INS-1E GLuc reporter insulin secretion, 2-3 h; activation, % at 16.6 µM; 370,000 compounds, 0.61% hits; AID 743287;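 active = lowest replicate activation of at least 40%, so every replicate reaches that level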;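 note: 0% = median of neutral control wells and 100% = median of IBMX positive control wells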
Active calls of the source: *; ? = inconclusive; . = no result shown; ! = not confirmed by another sample; [ ] = dose if it differs, or a comment. Only some compounds are listed: those with a hit (about 3.1% of all), similar ones and a draw of the others.

SMILES | EWS-Fli inh | Statin myotox sup | PAX8 inh HTS | HIV Env fusion | miR-122 sensor | GSIS activator
COCC(=O)N1CC(=O)N2[C@@H](CO)[C@@H](c3ccc(C#CC4CCCCC4)cc3)[C@@H]2C1 | 5.1 | . | 5.8 | . | . | -11.4
Cc1cc(C)c2oc(C(=O)N(Cc3ccc(F)cc3)C3CCS(=O)(=O)C3)cc(=O)c2c1 (configuration not stated) | 6.2 | 8.5 | 5.6 | -3.5 | . | 62.8*
O=C1c2ccccc2[C@@]2(Cc3ccccc3N(Cc3ccccc3)C2=O)[C@H](c2ccc(CO)cc2)N1C1CCCCC1 | -7.8 | . | -11.8 | -2.9[16.7 µM] | . | .
CS(=O)(=O)c1ccc(C(=O)OCc2nnc(-c3ccccc3)o2)cc1[N+](=O)[O-] | 34.8 | . | 33.7 | -273.2 | . | 70.6*
COc1ccccc1-c1ccc2c(c1)O[C@H](CN(C)C(=O)Nc1cccc(F)c1)[C@@H](C)CN([C@H](C)CO)S2(=O)=O | 5.3 | -16.1 | . | -3.9[16.7 µM] | -0.7[16.7 µM] | -18.0
CCCc1cc(=O)oc2cc(OCc3nn[nH]n3)ccc12 | . | -2.1 | . | -22.3 | 163.8* | .
Cc1onc(-c2ccccc2Cl)c1C(=O)N1CCN(c2cccc(Cl)c2)CC1 | 54.5* | . | 7.7 | -82.5 | 5.4 | .
CCCCSc1nnc(-c2ccccc2N)c(=O)[nH]1 | -89.6 | 12.4 | . | . | . | 1.5
Cc1ccc(C(C(=O)NC2CCCCC2)N(C(=O)Cc2c[nH]c3ccccc23)c2ccccc2)o1 (configuration not stated) | . | 11.0 | . | 111.6* | 34.2 | .
O=C(C[C@H]1CC[C@H]2[C@@H](COC[C@@H](O)CN2CC2CCCCC2)O1)NCc1ccc(Cl)cc1 | 3.1 | 30.4 | 36.5 | . | -9.2[16.7 µM] | -20.1
C[C@H]1CN([C@@H](C)CO)S(=O)(=O)c2ccc(-c3ccccc3F)cc2O[C@H]1CN(C)Cc1ccncc1 | 22.7 | -28.1 | . | -3.2[16.7 µM] | -1.2[16.7 µM] | -20.5
COc1nc(N2CCOCC2)nc(-n2cccc2)n1 | . | 2.2 | . | 7.7 | 2.3 | 57.1*
COc1ccc(OC)c(Nc2nc(N)nc(CSc3nnc(N)s3)n2)c1 | -11.5 | 5.3 | . | . | -2.8 | -1.8
O=C(Nc1ccc(Cl)cc1)Nc1nnc(CSCc2ccc(Cl)cc2)s1 | 22.1 | . | 23.6 | 71.4* | . | 1.0
COc1cccc(S(=O)(=O)N2C[C@@H]3N[C@H](C2)C3c2ccc(/C=C/c3ccccc3)cc2)c1 (some centres not stated) | -17.3 | . | 92.2*! | . | . | 34.1
C[C@H](CO)N1C[C@H](C)[C@@H](CN(C)S(=O)(=O)c2ccccc2)Oc2cc(-c3cccc(F)c3)ccc2S1(=O)=O | 13.8 | -18.0 | . | 17.9[16.7 µM] | 7.6[16.7 µM] | -8.5
CN1CCN(c2ccccc2NC(=O)C(Cc2ccccc2)n2cccc2)CC1 (configuration not stated) | 1.6 | 7.3 | -2.6 | 77.5* | . | -36.6
C[C@@H]1CN([C@H](C)CO)C(=O)c2cc(NS(=O)(=O)c3ccc(F)cc3)ccc2O[C@H]1CN(C)Cc1ccc(C(F)(F)F)cc1 | 7.5 | -16.5 | -34.0 | 71.5*[16.7 µM] | -0.7[16.7 µM] | -21.8
O=C(C[C@@H]1C[C@@H]2c3cc(NC(=O)c4ccc5c(c4)OCO5)ccc3O[C@@H]2[C@@H](CO)O1)NCc1ccc(Oc2ccccc2)cc1 | ? | -127.7 | 11.1 | 70.7*[16.7 µM] | 8.0[16.7 µM] | -5.1
COc1ccccc1S(=O)(=O)N[C@H]1C=C[C@H](CC(=O)N2CCCCC2)O[C@@H]1CO | -3.5 | -8.3 | -0.7 | 8.5[16.7 µM] | . | -0.3
COc1ncnc2sc(-c3ccccc3)cc12 | . | 6.0 | . | . | -0.7 | .
C[C@@H]1CN([C@@H](C)CO)C(=O)c2cc(NC(=O)CCN3CCOCC3)ccc2O[C@H]1CN(C)S(C)(=O)=O | 2.7 | -10.7 | -5.6 | -2.2[16.7 µM] | -2.5[16.7 µM] | 20.0
C[C@H]1CN([C@@H](C)CO)S(=O)(=O)c2ccc(-c3ccc(F)cc3)cc2O[C@@H]1CN(C)Cc1cccc(F)c1 | 38.2 | -20.9 | . | 39.1[16.7 µM] | 0.8[16.7 µM] | -7.8
CO[C@@H]1CN(C)C(=O)c2ccc(NC(=O)C3CC3)cc2OC[C@H](C)N(Cc2cccc(F)c2)C[C@H]1C | 4.0 | -0.1 | 7.3 | 24.3[16.7 µM] | 3.5[16.7 µM] | -22.2
C[C@@H]1CN([C@H](C)CO)S(=O)(=O)c2ccc(-c3ccccc3)cc2O[C@@H]1CN(C)C(=O)C1CCC1 | 8.6 | 10.6 | . | -4.1[16.7 µM] | -7.0[16.7 µM] | -12.2
SMILES | EWS-Fli inh | Statin myotox sup | PAX8 inh HTS | HIV Env fusion | miR-122 sensor | GSIS activator
COc1ccc(CN(C)C[C@@H]2Oc3c(NS(=O)(=O)c4ccc(F)cc4)cccc3C(=O)N([C@H](C)CO)C[C@@H]2C)cc1 | 2.0 | -0.6 | -7.0 | . | 3.5[16.7 µM] | 27.2
O=C(C[C@@H]1C[C@@H]2c3cc(NC(=O)Nc4ccccc4)ccc3O[C@@H]2[C@@H](CO)O1)NCCN1CCCCC1 | -3.0 | 3.1 | -6.3 | -13.0[16.7 µM] | 3.6[16.7 µM] | 10.2
C=CCn1c(O)c(N=NC(=O)CNC(=O)c2ccco2)c2ccccc21 | 24.8 | . | 8.2 | -9.1 | . | 41.7*
Cc1cccc(N2CCN(C(=O)c3cccc(S(=O)(=O)N4CCCCC4)c3)CC2)c1C | -4.1 | -2.2 | -30.5 | 64.2* | -6.2 | .
Cc1ccc(SC2=C[C@@]3(O)CC[C@@H](O)[C@@](Sc4ccc(C)cc4)(C2=O)[C@H]3O)cc1 | -4.5 | . | 5.7 | -8.0 | . | -20.8
CO[C@H]1CN(C)C(=O)c2cc(NC(=O)C3CC3)ccc2OC[C@H](C)NC[C@@H]1C | 2.4 | 6.9 | -2.9 | . | . | 2.3
CS(=O)(=O)Nc1ccc2c(c1)[C@H]1C[C@@H](CC(=O)NCc3ccc(-c4ccccc4)cc3)O[C@@H](CO)[C@H]1O2 | 4.2 | 2.7 | 6.9 | . | -4.9[16.7 µM] | -1.4
CN1C(=O)[C@@](O)(CC(=O)c2ccccc2)c2cc(Br)ccc21 | 29.5 | . | 1.3 | 6.4 | . | 6.8
C[C@H](CO)N1C[C@H](C)[C@@H](CN(C)C(=O)Nc2cccc3ccccc23)Oc2ccc(NC(=O)Cn3cnnn3)cc2CC1=O | . | . | 11.2 | . | . | 11.6
Cc1cccc(C)c1-n1nnnc1-c1nc2cc(Br)ccc2[nH]c1=O | 10.6 | . | -8.1 | -53.3 | . | -7.7
CCN(CC)S(=O)(=O)c1ccc(OC(C)C)c(NC(=O)c2c3c(nc4ccccc24)CCN(Cc2ccccc2)C3)c1 | 7.6 | . | 9.6 | 58.9* | 5.3 | 7.2
CCCOc1ccc2ccccc2c1/C=N/n1cnnc1 | . | 11.3 | . | 90.9* | -4.1 | 3.7
C[C@@H]1CN([C@H](C)CO)C(=O)c2cc(NC(=O)Nc3ccc(F)cc3)ccc2O[C@@H](C)CCCCO[C@H]1CN(C)C(=O)C1CCCCC1 | 17.4 | . | 86.0* | 40.4[16.7 µM] | -13.1[16.7 µM] | -18.1
Cc1ccc(Cl)cc1NC(=S)N(CCCN1CCOCC1)Cc1ccccn1 | . | . | 7.7 | -4.2 | 160.3* | -0.8
COc1cccc(/C=N/Nc2ccc(C(=O)O)cc2)c1O | -10.6 | . | 108.3* | 86.5* | -0.3 | 0.3
CCCCCCCCN1C(=O)[C@@H](CC(=O)N2CCOCC2)C[C@@]2(C(=O)OC)C1=C[C@H](C1CCCC1)O[C@@H]2C | 5.9 | . | 8.1 | 17.0 | . | .
CO[C@@H]1CN(C)C(=O)c2ccc(NC(=O)c3ccc(Oc4ccccc4)cc3)cc2OC[C@@H](C)N(C(C)=O)C[C@H]1C | 14.2 | -4.7 | . | . | -6.1[16.7 µM] | -2.2
C[C@@H]1CN([C@H](C)CO)C(=O)Cc2cc(NS(=O)(=O)c3ccccc3)ccc2O[C@@H]1CN(C)S(=O)(=O)c1ccc(Cl)cc1 | 19.4 | -11.4 | 103.6* | 2.3[16.7 µM] | 13.8[16.7 µM] | -1.4
O=C(Nc1cccc2[nH]ncc12)c1ccc(F)cc1 | . | -20.4 | -101.2 | 73.8* | 14.6 | .
